Data reported in PubChem BioAssay (NCATS).
Records with an inconclusive call do not appear. A number with no mark means an inactive call. Calls of active or inactive are those of the source. Calls come from the whole dose curve; as a rule, active = well fitted inhibition curve with a large enough effect; inconclusive = small, poorly fitted or top-dose-only effect; inactive = no such curve, though single readings can be large or run the other way.

assay: Primary fluorescence-based thiol-reactive (MSTI) qHTS assay for identification of artifact compounds. (AID 1845221); settings: MSTI thiol-reactivity probe, 1 h; series mostly up to 53.8 µM; activity change, negative = thiol reactive: at the top concentration; note: nearly all actives have a fitted effect of over 65% in size
Procedure, shortened: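 Compounds were incubated 1 h at room temperature in the dark with the MSTI probe (4 uM) in PBS pH 7.4, 2% DMSO. Signals were normalized between Acetyl-MSTI and MSTI.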
Potency is the fitted concentration of half-maximal effect.

| Structure (SMILES) | activity change, negative = thiol reactive | Potency |
| --- | --- | --- |
| CC1OC(OC2C(C)OC(OC3C(OC(=O)/C=C/c4ccc(O)cc4)C(CO)OC(OC4(COC(=O)/C=C/c5ccc(O)cc5)OC(CO)C(O)C4O)C3OC3OCC(O)(CO)C3O)C(O)C2O)C(O)C(O)C1O (stereo not given) | 1.76% [at 11.5 µM] | – |
| C[C@]1(OC(=O)/C=C/c2ccccc2)C[C@H](O)[C@]2(O)C=CO[C@@H](O[C@@H]3O[C@H](CO)[C@@H](O)[C@H](O)[C@H]3O)C12 (stereo not given in full) | 21.2% [at 25.6 µM] | – |
| C[C@@H]1O[C@@H](O[C@H]2[C@H](OC(=O)C34CCC5(C)C(=CCC6C7(C)CC(O)C(O[C@@H]8O[C@H](C(=O)O)[C@@H](O)[C@H](O)[C@H]8O)C(C)(C(=O)O)C7CCC65C)C3CC(C)(C)CC4O)O[C@H](C)[C@@H](O)[C@@H]2O)[C@H](O)[C@@H](O[C@@H]2OC[C@](O)(CO)[C@H]2O[C@@H]2O[C@H](CO)[C@@H](O)[C@H](O)[C@H]2O)[C@H]1O (stereo not given in full) | 44.4% [at 11.5 µM] | – |
| CC1(C(=O)O)CCCC2(C)C1CCC13CC(CCC21)C1(CO)OC31 (stereo not given) | 35.4% | – |
| CC1(C)O[C@@]2(C)CC[C@@H]1C[C@@H]2OC1OC(CO)C(O)C(O)C1O (stereo not given in full) | – | 7.36 µM (active) |
| C=C(C)C(C)C1OC23CC4(CO2)C(CCC2C5(C)CCC(OC6OCC(O)C(OC7OC(CO)C(O)C(OC8OCC(O)C(O)C8O)C7O)C6OC6OC(CO)C(O)C6O)C(C)(C)C5CCC24C)C3C(C)(O)C1OC(C)=O (stereo not given) | 644% [at 11.5 µM] | – |
| COc1cc(C2c3cc(O)c(OC)cc3CC(CO)C2CO)ccc1O (stereo not given) | – | 8.26 µM (active) |
| C=CC1(C)CC2=CCC3C(C)(C(=O)O)CCCC3(C)C2CC1OC(C)=O (stereo not given) | 10.8% | – |
| COc1c2c(c(C)c3c1C(=O)OC3)O[C@@]1(C)C[C@@H](O)[C@]34O[C@](OC)(CC[C@]3(C)[C@H]1C2)OC4(C)C | 72.4% [at 25.6 µM] | – |
| CC(c1c[nH]c2ccccc12)C(O)C(=O)O (stereo not given) | – | 10.6 µM (active) |
| C[C@@]12C[C@]3(O)O[C@H](O1)[C@]1(COC(=O)c4ccccc4)[C@H]3C[C@@]12O[C@@H]1O[C@H](COC(=O)c2ccccc2)[C@@H](O)[C@H](O)[C@H]1O | 56% [at 25.6 µM] | – |
| COc1cc(C(=O)OC[C@H]2O[C@H](O[C@@]3(CO)O[C@@H](CO)[C@H](O)[C@H]3O)[C@H](O)[C@@H](O)[C@@H]2O)ccc1O | -19.3% [at 25.6 µM] | – |
| CC(C)=CCC[C@](C)(O[C@@H]1O[C@H](CO[C@@H]2OC[C@@H](O)[C@H](O)[C@H]2O)[C@@H](O)[C@H](O)[C@H]1O)[C@H]1CC[C@]2(C)[C@@H]1[C@H](O)C[C@@H]1[C@@]3(C)CC[C@H](O[C@@H]4O[C@H](CO)[C@@H](O)[C@H](O)[C@H]4O[C@@H]4O[C@H](CO)[C@@H](O)[C@H](O)[C@H]4O)C(C)(C)[C@@H]3CC[C@]12C | 9.22% [at 25.6 µM] | – |
| C=C1CCC2C(C)(CO[C@@H]3O[C@H](CO)[C@@H](O)[C@H](O)[C@H]3O)C(O)CCC2(C)C1C(=O)CC1=CCOC1=O (stereo not given in full) | – | 10.3 µM (active) |
| CN1CC[C@@H](NC(=O)Nc2ccc(C#N)cc2)C[C@@H]1c1nc2ccccc2[nH]1 | 82.9% | – |
| C=C1CCC[C@]2(C)C[C@]3(O)OC(=O)C(C)=C3C[C@@H]12 | -0.503% | – |
| CC(=O)OCC1=C[C@H](O)[C@@H]2C(C(=O)O)=CO[C@@H](O[C@@H]3O[C@H](CO)[C@@H](O)[C@H](O)[C@H]3O)[C@H]12 | -1.28% [at 25.6 µM] | – |
| CC1OC(OC2C(CO)OC(OCC3OC(OC(=O)C45CCC(C)(C)CC4C4=CCC6C7(C)CCC(OC8OC(C(=O)O)C(O)C(OC9OC(CO)C(O)C(O)C9O)C8O)C(C)(C)C7CCC6(C)C4(C)CC5)C(O)C(O)C3O)C(O)C2O)C(O)C(O)C1O (stereo not given) | 336% [at 11.5 µM] | – |
| CC1CCC2C(C)(C)C(O)CCC2(C)C12Cc1c(O)cc3c(c1O2)C(N)=NC3 (stereo not given) | 8.44% | – |
| C=C1CC2C3(C)C(OC(C)=O)CC(=O)OC(C)(C)C3C(O)C(OC(C)=O)C2(C)C2C(=O)OC(C)C(=O)C12C (stereo not given) | 52.2% [at 25.6 µM] | – |

| Structure (SMILES) | activity change, negative = thiol reactive | Potency |
| --- | --- | --- |
| COC(=O)C1=CO[C@@H](O[C@@H]2O[C@H](CO)[C@@H](O)[C@H](O)[C@H]2O)[C@@H]2[C@@H](C)[C@@H](O)C[C@H]12 | 6.61% | – |
| O=C(O[C@H]1[C@@H]2C=CO[C@@H](O[C@@H]3O[C@H](CO)[C@@H](O)[C@H](O)[C@H]3O)[C@@H]2[C@@]2(CO)O[C@@H]12)c1ccc(O)c(O)c1 | – | 3.27 µM (active) |
| C=C1[C@H]2[C@H](O[C@@H]3O[C@H](COC(=O)/C=C/c4cc(OC)c(O)c(OC)c4)[C@@H](O)[C@H](O)[C@H]3O)OC=C(C(=O)O)[C@H]2C[C@@H]1O | – | 7.07 µM (active) |
| NC1CCC(N[C@@H]2C[C@H]2c2ccccc2)CC1 (stereo not given in full) | 1.47% | – |
| c1ccc(Nc2nc3c(s2)CCCc2[nH]ncc2-3)nc1 | – | 1.5 µM (active) |
| COC12CC3C(C(C)C1=CC(=O)O2)C(O)C(OC(C)=O)C1C(C)(C)C(OC(C)=O)CCC31C (stereo not given) | 119% [at 25.6 µM] | – |
| CC(=O)OCCC(C)CCC1C(C)(O)CCC2C(C)(C)CCCC21C (stereo not given) | -2.5% | – |
| FC(F)(F)c1cc(C(F)(F)F)c2ccc3nc(-c4nnco4)cn3c2n1 | -7.21% | – |
| C=CC1C(O[C@@H]2O[C@H](CO)[C@@H](O)[C@H](O)[C@H]2O)OC=C(C(=O)OC)C1Cc1nccc2c1[nH]c1ccccc12 (stereo not given in full) | 3.81% [at 25.6 µM] | – |
| O=C(/C=C/c1ccc(O)c(O)c1)OCc1ccccc1O[C@@H]1O[C@H](CO)[C@@H](O)[C@H](O)[C@H]1O | – | 0.922 µM (active) |
| C=C1CC[C@@H]2[C@](C)(CO[C@@H]3O[C@H](CO)[C@@H](O)[C@H](O)[C@H]3O)CCC[C@@]2(C)[C@@H]1CCC1=CCOC1=O | 136% [at 25.6 µM] | – |
| CC1(C)NC2N(C1=O)c1ccccc1C2(O)CC(C(=O)O)n1cnc2ccccc2c1=O (stereo not given) | 8.85% [at 25.6 µM] | – |
| OC[C@H]1O[C@@H](OCCc2ccc(O)cc2)[C@H](O)[C@@H](O)[C@@H]1O | – | 11.9 µM (active) |
| COC1(CC(C)C)NC(=O)C(O)(Cc2ccccc2)NC1=O (stereo not given) | -14.5% | – |
| CC1=CC(=O)C[C@H]2[C@@H]1CC[C@@H](C)[C@]21CO[C@H](c2ccoc2)C1=O | 14.9% | – |
| Cc1ccc(C(=O)Nc2ccc(Oc3cc4cnn(C)c4cc3-c3cn[nH]c3)c(F)c2)c(=O)n1-c1ccc(F)cc1 | 41.7% | – |
| CC(=O)OC[C@@]12[C@H](O)C[C@@H](C)[C@]3(C[C@@H](c4ccoc4)OC3=O)[C@H]1C[C@H](O)C[C@]21CO1 | 16.3% [at 25.6 µM] | – |
| CC1CCC2(O1)C(C)(C)CC(O[C@@H]1O[C@H](CO[C@@H]3OC[C@](O)(CO)[C@H]3O)[C@@H](O)[C@H](O)[C@H]1O)CC2(C)O (stereo not given in full) | – | 13 µM (active) |
| COc1cccc2c1CCC[C@H]2CN(C)CCc1ccc2ccoc2c1 | 64.2% | – |
| CCOC(=O)[C@H](CCc1ccccc1)CC1(C(=O)N[C@H]2CCc3ccccc3N(CC(=O)O)C2=O)CCCC1 | 138% | – |
